# Results filed as inconclusive are left out. A call without a number means that no potency is given here. Calls of active or inactive are those of the source. Unless noted, the call rests on the fitted dose curve; in most records, active means well fitted curve in the direction sought with a large enough effect; inconclusive means small, poorly fitted or top-dose-only effect, or another doubt; inactive means no such curve, though single readings can be large; an effect the other way counts as inactive or inconclusive.
# Key:
# [1] = Validation of Assay for Modulators of Lamin A Splicing (AID 1459; active means well fitted curve in the direction sought with a large enough effect in the signal ratio; the % refers to the signal ratio;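 further: cells exposed to compound for two days before reading; ratio rise marks activators and ratio drop marks inhibitors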)
# How it was run: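 S3 HeLa stably expressing lamin A-EGFP splicing minigene and DsRed2, 600 cells/well in Opti-MEM with 2% FBS, treated 48 h at 37C; laser-scanning cytometry gives GFP/RFP total intensity ratio; ancitabine positive control, 0.5% DMSO vehicle.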
# [2] = qHTS Assay for Lipid Storage Modulators (AID 1519; calls by dose curve); settings: Drosophila S3 cells, BODIPY lipid droplet/cell ratio, laser cytometry, cells loaded with oleic acid
# How it was run: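 Cells seeded at 5,000 per well were treated with compounds over a concentration series and loaded with oleic acid (400 uM, as added). Lipid droplet fluorescence (488 nm excitation, 500-530 nm channel) was read by laser-scanning cytometry and normalized to 20 uM Triacsin C.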
# [3] = biological target: DNA repair nuclease/redox regulator APEX1 (Homo sapiens) (UniProt P27695); assay: qHTS Validation Assay for Inhibitors of the Human Apurinic/apyrimidinic Endonuclease 1 (APE1) (AID 1705;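 further: TAMRA fluorescence gain over two minutes as APE1 cuts a quenched THF abasic duplex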)
# How it was run: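 Fluorogenic double-stranded THF abasic-site substrate (5'-TAMRA/3'-BHQ-2), 50 nM final. Enzyme preincubated with compound 15 min at room temperature, then substrate added. Kinetic fluorescence (ex 525/em 598 nm) read three times at 60 s intervals; activity taken as third-minus-first read difference.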
# [4] = Counterscreen for APE1 Inhibitors: Fluorescent Dye Displacement Validation Assay (AID 1707)
# How it was run: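 Thiazole Orange displacement from dsDNA: 250 nM ThO with 50 nM TAMRA-labelled abasic-site (tetrahydrofuran) duplex in 50 mM Tris-HCl pH7.5, 50mM NaCl, 2 mM MgCl2, 0.01% Tween-20. Loss of endpoint fluorescence (ex 480 nm, em 540 nm) flags DNA binders.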
# [5] = qHTS for differential inhibitors of proliferation of Plasmodium falciparum line 7G8 (AID 1815);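 further: parasite growth measured after three days of incubation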
# [6] = qHTS for differential inhibitors of proliferation of Plasmodium falciparum line GB4 (AID 1816); settings: Potency: Plasmodium falciparum GB4 proliferation inhibition;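 further: parasite growth measured after 72 h incubation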
# [7] = qHTS for differential inhibitors of proliferation of Plasmodium falciparum line 3D7 (AID 1876); further: potency means the concentration at half of the fitted maximal effect
# [8] = qHTS for differential inhibitors of proliferation of Plasmodium falciparum line D10 (AID 1877);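 further: parasites grown with compound for 72 h before DNA staining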
# [9] = qHTS for differential inhibitors of proliferation of Plasmodium falciparum line Dd2 (AID 1882); settings: Potency: Plasmodium falciparum Dd2 proliferation inhibition;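 further: compound exposure of 72 h on infected erythrocytes; nearly all actives have a fitted effect of over 65% in size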
# How it was run: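 SYBR Green I DNA fluorescence read-out, ex 485/em 535 nm. Signals were normalized to 0.29 uM artemisinin and DMSO wells, then corrected using vehicle-only plates flanking each stack. Parasite growth ran 72 h in erythrocytes before lysis.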
# [10] = qHTS for differential inhibitors of proliferation of Plasmodium falciparum line HB3 (AID 1886); settings: Potency: Plasmodium falciparum HB3 proliferation inhibition;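 further: parasites grown with compound for 72 h before SYBR Green readout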
# [11] = qHTS Assay for Modulators of Human Peripheral Myelin Protein 22 (PMP22) Expression/Activity (AID 1967; active means well fitted curve in the direction sought with a large enough effect in the signal ratio; the % refers to the signal ratio)
# How it was run: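 Mouse MSC80 Schwann cells carrying Pmp22 promoter–green click beetle luciferase plus EF-alpha–red luciferase control, dosed 24 h at 37 °C. Dual-filter luminescence, overlap-corrected; %Activity from green/red ratio normalised to untreated cells, concentration-response curves fitted.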
# [12] = biological target: Ferritin light chain (Equus caballus) (UniProt P02791); assay: qHTS Validation Assay for Identification of Novel General Anesthetics (AID 2323)
# How it was run: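 Horse-spleen apoferritin (10 uM) in PBS with 50% saturated 1-aminoanthracene; compounds pin-transferred, 10 min at room temperature. Fluorescence read at 380/535 nm, normalized to free 1-AMA and 1-AMA/apoferritin values; four-parameter Hill fit.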
# [13] = biological target: ATP-dependent DNA helicase Q1 (Homo sapiens) (UniProt P46063); assay: qHTS Validation Assay for Inhibitors of RecQ-Like Dna Helicase 1 (RECQ1) (AID 2353)
# How it was run: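 50 nM RECQ1T1 preincubated 15 min with compound in Tris pH 8.0 buffer with MgCl2, DTT, Tween-20 and 2.5 ug/ml poly(dI-dC); started with 200 nM TAMRA/BHQ-2 forked duplex and 2 mM ATP. Unwinding read as fluorescence (525/598 nm), two reads 2 h apart.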
# [14] = biological target: RecQ-like DNA helicase BLM (Homo sapiens) (UniProt P54132); assay: qHTS Validation Assay for Inhibitors of Bloom's syndrome helicase (BLM) (AID 2364)
# How it was run: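 BLM 50 nM in 25 mM Tris-HCl pH 8.0, 5 mM NaCl, 2 mM MgCl2, 1 mM DTT, 0.01% Tween-20, 2.5 ug/ml poly(dI-dC); 15 min cpd preinc, RT. Start: 200 nM forked DNA + 2 mM ATP (final). TAMRA read, 2 reads 2 h apart.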
# [15] = Validation screen for inhibitors of Lassa infection (AID 463096; calls by dose curve)
# [16] = Validation screen for small molecules that induce DNA re-replication in MCF 10A normal breast cells (AID 463097); further: nearly all actives have a fitted effect of over 60% in size
# How it was run: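 MCF 10A cells exposed to compound 48 hr at 37 C, 5% CO2, then Hoechst-stained 40 min. Laser-scanning imaging of nuclear DNA content (405 nm ex, 500-530 nm em); re-replication scored as rise in nuclei with elevated fluorescence intensity.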
# [17] = Quantitative high throughput screen for delayed death inhibitors of the malarial parasite plastid, 48 hour incubation (AID 488752); further: nearly all actives have a fitted effect of over 65% in size
# How it was run: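 Erythrocytes infected with P. falciparum carrying an integrated firefly luciferase reporter (2% hematocrit, 0.1% parasitemia final) were exposed to compounds in RPMI 1640/0.5% Albumax for 48 h at 37 C, 5% CO2. Growth inhibition was scored as reduced luminescence.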
# [18] = biological target: M-phase phosphoprotein 8 (Homo sapiens) (UniProt Q99549); assay: qHTS Validation Assay for Inhibitors for MPP8 Chromodomain Interactions with Methylated Histone Tails (AID 488949); further: top concentration of the series differs between compounds; nearly all actives have a fitted effect of over 55% in size
# How it was run: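 MPP8 (50 nM) was pre-bound to 50 nM biotinylated H3(1-18)K9me3 peptide in PBS pH 7.4 with 0.01% Tween-20. Compounds were then added for 30 min at room temperature, and complex disruption was read by AlphaScreen with streptavidin donor and nickel-chelate acceptor beads.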
# [19] = biological target: Transient receptor potential cation channel subfamily V member 1 (Homo sapiens) (UniProt Q8NER1); assay: HTS Assay for Compounds that Act as Enhancers of the Vanilloid Receptor 1 (AID 488979)
# How it was run: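 TRPV1-expressing cells loaded with Fluo-8 calcium dye; compounds added and calcium influx read kinetically for 3 min (agonist phase), then capsaicin at EC20 added and read 2 min more for enhancement. Fluorescence ex 480/em 520 nm.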
# [20] = biological target: Thyrotropin receptor (Homo sapiens) (UniProt P16473); assay: qHTS Assay for Antagonists of the Thyroid Stimulating Hormone Receptor (AID 488980)
# How it was run: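 TSHR-transfected HEK293 cells (2000/well) in HEPES-buffered HBSS with 70 uM RO 20-1724 were stimulated with 4 nM TSH (EC80, final) in the presence of compound. cAMP was measured by HTRF competition after lysis and 30 min at RT.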
# [21] = biological target: Thyrotropin-releasing hormone receptor (Homo sapiens) (UniProt P34981); assay: qHTS for Small Molecule Agonists and Allosteric Enhancers of Human TRH Receptor: Validation Screen for Agonists (AID 493127;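 active means calcium activation more than 3 SD above the typical response in the agonist read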;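 further: intracellular calcium rise by fluo-8 fluorescence before TRH EC20 addition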); settings: TRH receptor agonist cell assay; at 2 µM; stronger effect = higher value
# How it was run: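 TRHR-expressing cells were plated overnight in serum-containing medium, then loaded with fluo-8 calcium dye at room temperature for 30 min–1.5 h. After a 10 s baseline, compound was pin-transferred and calcium fluorescence (ex 480/em 530) read kinetically for agonist response.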
# [22] = biological target: Galactokinase (Homo sapiens) (UniProt P51570); assay: qHTS Validation Assay for Inhibitors of Human Galactokinase (GALK) (AID 493189)
# How it was run: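 GALK (5 nM) with 35 uM ATP and 100 uM galactose in HEPES pH 8.0 with MgCl2, NaCl, DTT and BSA. Reaction ran 1 h at room temperature. Residual ATP read by Kinase-Glo Plus luminescence.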
# [23] = biological target: Voltage-gated inwardly rectifying potassium channel KCNH2 (Homo sapiens) (UniProt Q12809); assay: qHTS Assay for Small Molecule Inhibitors of the Human hERG Channel Activity (AID 588834);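 further: top concentration of the series differs between compounds; lower thallium flux fluorescence means stronger hERG block; nearly all actives have a fitted effect of over 50% in size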
# How it was run: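 U2OS cells BacMam-transduced with hERG, 2000 cells/well, compound ~10 min at 37 °C before stimulation buffer. FluxOR thallium flux fluorescence read kinetically on FDSS; decrease indicates block; AC50 from Hill fits.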
# [24] = system: Zika virus NS2B-NS3 protease; assay: Primary screen GU AMC qHTS for Zika virus inhibitors (AID 1347154); further: nearly all actives have a fitted effect of over 70% in size
# How it was run: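 Unlinked Zika NS2B hydrophilic domain/NS3 protease domain noncovalent complex (25 nM final) in 10 mM Tris-HCl pH 8.0, 0.01% Tween 20, with AMC peptide substrate. Fluorescence (ex 340, em 450 nm) change over 15 min, room temperature; percent inhibition fitted to 4-parameter Hill equation.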
# Sequence of Thyrotropin receptor (Homo sapiens) (P16473 whole entry, looked up): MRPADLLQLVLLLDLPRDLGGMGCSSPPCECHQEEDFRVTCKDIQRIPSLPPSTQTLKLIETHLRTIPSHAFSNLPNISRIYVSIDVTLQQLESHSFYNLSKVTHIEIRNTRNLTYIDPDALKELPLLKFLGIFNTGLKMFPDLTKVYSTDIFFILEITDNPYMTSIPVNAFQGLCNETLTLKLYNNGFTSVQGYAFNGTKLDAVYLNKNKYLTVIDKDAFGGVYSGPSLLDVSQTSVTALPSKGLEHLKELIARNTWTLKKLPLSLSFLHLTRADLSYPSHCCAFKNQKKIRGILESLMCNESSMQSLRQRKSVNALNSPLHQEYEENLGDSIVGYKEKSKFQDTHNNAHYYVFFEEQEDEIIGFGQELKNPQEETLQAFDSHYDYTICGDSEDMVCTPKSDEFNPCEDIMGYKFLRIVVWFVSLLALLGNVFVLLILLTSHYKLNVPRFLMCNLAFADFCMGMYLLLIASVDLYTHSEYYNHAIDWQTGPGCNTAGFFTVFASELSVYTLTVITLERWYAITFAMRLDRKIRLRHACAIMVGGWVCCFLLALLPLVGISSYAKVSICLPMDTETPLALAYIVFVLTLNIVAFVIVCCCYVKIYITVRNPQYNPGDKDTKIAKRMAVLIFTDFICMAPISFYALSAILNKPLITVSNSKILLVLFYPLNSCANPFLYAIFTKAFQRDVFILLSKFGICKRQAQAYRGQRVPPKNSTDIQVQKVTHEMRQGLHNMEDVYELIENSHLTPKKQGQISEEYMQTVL
# Sequence of Thyrotropin-releasing hormone receptor (Homo sapiens) (P34981 whole entry, looked up): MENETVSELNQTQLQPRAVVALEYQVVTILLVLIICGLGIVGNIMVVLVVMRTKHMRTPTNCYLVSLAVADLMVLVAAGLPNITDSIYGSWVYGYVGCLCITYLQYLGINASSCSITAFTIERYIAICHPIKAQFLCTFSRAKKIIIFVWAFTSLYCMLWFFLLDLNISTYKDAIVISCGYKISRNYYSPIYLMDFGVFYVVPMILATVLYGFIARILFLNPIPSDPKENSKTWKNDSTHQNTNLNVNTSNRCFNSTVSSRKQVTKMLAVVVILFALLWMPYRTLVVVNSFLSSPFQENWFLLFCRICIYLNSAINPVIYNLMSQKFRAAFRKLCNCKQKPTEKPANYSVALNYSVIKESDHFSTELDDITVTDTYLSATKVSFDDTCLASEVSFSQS
# Sequence of Ferritin light chain (Equus caballus) (P02791 2-175 limits assumed): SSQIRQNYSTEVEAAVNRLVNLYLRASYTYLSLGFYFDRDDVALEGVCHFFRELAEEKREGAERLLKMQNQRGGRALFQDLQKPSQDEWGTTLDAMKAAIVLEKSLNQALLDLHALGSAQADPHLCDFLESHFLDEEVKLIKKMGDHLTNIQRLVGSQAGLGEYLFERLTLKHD
# Sequence of ATP-dependent DNA helicase Q1 (Homo sapiens) (P46063 whole entry, looked up): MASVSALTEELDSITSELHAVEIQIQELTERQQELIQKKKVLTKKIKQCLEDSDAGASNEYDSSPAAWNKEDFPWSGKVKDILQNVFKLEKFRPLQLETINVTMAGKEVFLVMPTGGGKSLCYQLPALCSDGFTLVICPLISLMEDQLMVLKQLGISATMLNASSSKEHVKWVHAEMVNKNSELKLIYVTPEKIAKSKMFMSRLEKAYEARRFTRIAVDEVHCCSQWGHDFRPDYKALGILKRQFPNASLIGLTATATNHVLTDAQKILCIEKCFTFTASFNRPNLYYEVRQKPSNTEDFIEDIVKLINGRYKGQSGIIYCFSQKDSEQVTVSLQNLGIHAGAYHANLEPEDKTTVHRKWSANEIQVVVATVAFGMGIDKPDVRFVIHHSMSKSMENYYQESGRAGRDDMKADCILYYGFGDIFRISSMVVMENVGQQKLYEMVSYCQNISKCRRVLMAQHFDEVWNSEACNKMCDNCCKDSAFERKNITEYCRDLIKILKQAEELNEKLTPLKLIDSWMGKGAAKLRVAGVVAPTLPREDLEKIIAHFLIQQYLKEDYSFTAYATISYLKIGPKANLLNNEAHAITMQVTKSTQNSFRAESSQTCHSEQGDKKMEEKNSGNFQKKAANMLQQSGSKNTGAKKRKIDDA
# Sequence of Voltage-gated inwardly rectifying potassium channel KCNH2 (Homo sapiens) (Q12809 whole entry, looked up): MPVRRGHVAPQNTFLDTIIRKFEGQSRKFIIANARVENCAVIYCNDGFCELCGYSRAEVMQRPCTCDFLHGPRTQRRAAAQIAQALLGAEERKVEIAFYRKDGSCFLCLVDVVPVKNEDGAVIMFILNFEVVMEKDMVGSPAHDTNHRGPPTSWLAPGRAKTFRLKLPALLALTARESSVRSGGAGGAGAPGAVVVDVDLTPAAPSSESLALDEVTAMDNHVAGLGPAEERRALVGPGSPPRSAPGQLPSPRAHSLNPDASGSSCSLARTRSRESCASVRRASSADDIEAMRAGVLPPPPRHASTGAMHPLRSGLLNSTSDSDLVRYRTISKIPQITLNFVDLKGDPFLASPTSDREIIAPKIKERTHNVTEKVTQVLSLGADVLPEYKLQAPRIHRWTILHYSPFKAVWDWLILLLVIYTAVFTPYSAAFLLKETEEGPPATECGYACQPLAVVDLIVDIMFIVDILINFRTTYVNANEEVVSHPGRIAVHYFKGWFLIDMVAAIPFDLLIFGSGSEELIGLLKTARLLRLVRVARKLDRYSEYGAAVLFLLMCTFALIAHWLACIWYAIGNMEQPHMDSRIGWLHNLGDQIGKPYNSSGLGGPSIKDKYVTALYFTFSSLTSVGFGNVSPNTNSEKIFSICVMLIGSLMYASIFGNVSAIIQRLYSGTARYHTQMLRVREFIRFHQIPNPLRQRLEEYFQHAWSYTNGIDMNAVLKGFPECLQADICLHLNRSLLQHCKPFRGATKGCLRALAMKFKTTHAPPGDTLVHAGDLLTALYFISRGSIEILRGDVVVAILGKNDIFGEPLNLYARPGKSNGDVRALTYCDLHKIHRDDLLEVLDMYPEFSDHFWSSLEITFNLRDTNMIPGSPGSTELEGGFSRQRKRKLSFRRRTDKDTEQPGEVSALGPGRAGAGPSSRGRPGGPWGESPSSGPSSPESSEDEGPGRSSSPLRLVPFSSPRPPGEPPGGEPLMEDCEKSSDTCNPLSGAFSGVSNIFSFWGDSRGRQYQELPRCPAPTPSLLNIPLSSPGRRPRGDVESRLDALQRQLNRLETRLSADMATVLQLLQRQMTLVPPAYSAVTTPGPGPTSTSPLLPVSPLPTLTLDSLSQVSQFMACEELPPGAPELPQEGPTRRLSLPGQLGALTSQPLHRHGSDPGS
# Sequence of M-phase phosphoprotein 8 (Homo sapiens) (Q99549 whole entry, looked up): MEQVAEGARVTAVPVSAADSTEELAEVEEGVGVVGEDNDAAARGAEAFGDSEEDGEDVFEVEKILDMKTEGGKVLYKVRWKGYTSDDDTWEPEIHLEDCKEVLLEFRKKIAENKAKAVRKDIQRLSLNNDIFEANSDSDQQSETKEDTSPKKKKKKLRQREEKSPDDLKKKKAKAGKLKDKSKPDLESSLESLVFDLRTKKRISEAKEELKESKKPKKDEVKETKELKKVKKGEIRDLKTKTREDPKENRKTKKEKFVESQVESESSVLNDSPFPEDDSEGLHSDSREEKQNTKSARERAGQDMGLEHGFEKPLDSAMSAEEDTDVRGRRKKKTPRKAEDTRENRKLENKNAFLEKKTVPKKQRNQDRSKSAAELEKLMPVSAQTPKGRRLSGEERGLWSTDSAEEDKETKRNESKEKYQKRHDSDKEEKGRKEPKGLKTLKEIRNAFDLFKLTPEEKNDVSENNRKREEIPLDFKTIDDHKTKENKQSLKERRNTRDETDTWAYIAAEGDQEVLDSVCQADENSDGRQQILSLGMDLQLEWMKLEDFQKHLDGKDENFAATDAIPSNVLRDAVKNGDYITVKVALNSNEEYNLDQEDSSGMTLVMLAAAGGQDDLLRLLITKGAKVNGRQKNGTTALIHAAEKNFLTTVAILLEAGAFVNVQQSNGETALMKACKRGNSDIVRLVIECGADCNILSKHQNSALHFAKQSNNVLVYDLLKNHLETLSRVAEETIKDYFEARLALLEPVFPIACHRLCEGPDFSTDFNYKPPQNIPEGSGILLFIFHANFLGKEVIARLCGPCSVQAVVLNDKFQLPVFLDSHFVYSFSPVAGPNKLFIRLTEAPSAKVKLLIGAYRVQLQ
# Sequence of Transient receptor potential cation channel subfamily V member 1 (Homo sapiens) (Q8NER1 whole entry, looked up): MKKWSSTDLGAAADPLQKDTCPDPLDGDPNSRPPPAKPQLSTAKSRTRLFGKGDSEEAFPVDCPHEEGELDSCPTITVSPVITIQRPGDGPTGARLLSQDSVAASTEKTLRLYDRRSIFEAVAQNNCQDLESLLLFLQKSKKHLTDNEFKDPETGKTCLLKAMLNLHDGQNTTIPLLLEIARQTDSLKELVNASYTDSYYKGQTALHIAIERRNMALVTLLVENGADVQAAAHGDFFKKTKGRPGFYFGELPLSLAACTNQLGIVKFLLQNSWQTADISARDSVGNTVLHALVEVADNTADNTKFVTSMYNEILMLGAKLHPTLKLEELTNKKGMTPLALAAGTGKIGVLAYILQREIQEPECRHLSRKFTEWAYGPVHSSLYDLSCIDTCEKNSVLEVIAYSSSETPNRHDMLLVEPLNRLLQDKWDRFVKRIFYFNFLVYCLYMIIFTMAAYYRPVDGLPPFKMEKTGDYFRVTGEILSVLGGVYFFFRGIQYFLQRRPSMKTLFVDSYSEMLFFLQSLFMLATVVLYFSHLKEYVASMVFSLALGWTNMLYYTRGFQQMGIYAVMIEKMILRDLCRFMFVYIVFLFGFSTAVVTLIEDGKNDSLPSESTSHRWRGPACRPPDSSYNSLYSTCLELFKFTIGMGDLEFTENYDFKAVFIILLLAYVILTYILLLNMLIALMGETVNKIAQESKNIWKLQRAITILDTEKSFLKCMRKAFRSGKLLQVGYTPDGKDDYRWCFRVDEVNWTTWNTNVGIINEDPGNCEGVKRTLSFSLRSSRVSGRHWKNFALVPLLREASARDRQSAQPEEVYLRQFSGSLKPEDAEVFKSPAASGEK
smiles,measurement,setting,value
C[N+]1(C)CCc2cc3c(cc2C1C1OC(=O)c2c1ccc1c2OCO1)OCO3 (stereo unspecified),outcome,[1],inactive
same,"activity change, negative = inhibition",[2]; at 57.5 µM (top of the series),2.12% (inactive)
same,max response,[2]; measured here: cell count channel max response,1.78%
same,max response,[2]; measured here: lipid channel max response,1.49%
same,Potency,[3],inactive
same,Potency,[4],inactive
same,Potency,[5],inactive
same,Potency,[6],inactive
same,Potency,[7],8.91 µM (active)
same,Potency,[8],inactive
same,Potency,[9],inactive
same,Potency,[10],inactive
same,outcome,[11],inactive
same,outcome,[12],inactive
same,Potency,[13],inactive
same,Potency,[14],inactive
same,Potency,[15],inactive
same,Potency,[16],inactive
same,Potency,[17],inactive
same,Potency,[18],inactive
same,outcome,[19],inactive
same,outcome,[20],inactive
same,activation,[21],0.938% (inactive)
same,outcome,[22],inactive
same,Potency,[23],inactive
same,Potency,[24],inactive
